In general, AC50 refers to the concentration giving half of the maximal activity seen.

Calls of active or inactive are those of the source. The calls were made as follows: active = hit-call score of the fitted dose curve at least 0.9, where 1 is the maximum; inactive = score below 0.9.

Read-out in this assay: Urokinase-type plasminogen activator receptor (uPAR), PLAUR (gene 5329)
As to the kind of experiment: BSK_4H_uPAR: BioMAP Diversity Plus: 4H Assay for Urokinase-type plasminogen activator receptor (uPAR) Biomarker Activity (AID 2283030). The note with it: primary human endothelial cells (HUVEC); actives raise or lower the signal. The protocol: BSK_4H is a cell-based, multiplexed-readout assay that uses umbilical vein endothelium, a human vascular primary cell, with measurements taken at 24 hours after chemical dosing in a 96-well plate.BSK_4HAR is an assay component measured in the BSK_4H assay. It measures uPAR antibody related to regulation of gene expression using ELISA technology.Data from the assay component BSK_4HAR was analyzed into 1 assay endpoint. This assay endpoint, BSK_4HAR, was analyzed with bidirectional fitting relative to DMSO as the negative control and baseline of activity. Using a type of binding reporter, gain or loss-of-signal activity can be used to understand changes in the signaling as they relate to the gene PLAUR. Furthermore, this assay endpoint can be referred to as a primary readout, because this assay has produced multiple assay endpoints where this one serves a signaling function. To generalize the intended target to other relatable targets, this assay endpoint is annotated to the cytokine intended target family, where the subfamily is plasmogen activator.
The levels of cell surface (or secreted, indicated by the prefix "s") biomarker endpoints were measured by ELISA. Overt cytotoxicity to cells in confluent adherent cultures (all systems other than the BT system) was assessed by measuring total protein levels using sulforhodamine B (SRB) staining in parallel cultures at the time of biomarker measurements, indicated as SRB endpoints. For proliferation assays for adherent cell types, individual cell types are cultured at sub-confluence and relative cell numbers quantified by SRB staining at time points optimized for each system (48 h: 3C and CASM3C systems; 72 h: BT and HDF3CGF systems; 96 h: SAg system). SRB was performed by staining cells with 0.1% SRB after fixation with 10% TCA and reading wells at 560 nm.Viability and proliferation of PBMC (T cells) was quantified by Alamar Blue reduction for the SAg and BT systems. For PBMC viability (referred to as PBMC Cytotoxicity within the assay endpoint names), cells were plated (75,000/well in a 96-well plate) and then chemical samples added for 1 h before addition of activators, SEB and TSST-1 (20 ng/mL final concentration each). Cells were incubated for 90 h. Then, Alamar Blue (20 uL/well) (Invitrogen, Cat DAL1100) was added for 6 h, and the plates were read with a fluorescence microplate reader at 546/580 nm (excitation/emission). For PBMC proliferation, cells were plated and activated as above but incubated for only 16 h prior to addition of Alamar Blue. Plates were read after 6 h.
As to `O=C(O)C=CC(F)(C(F)(F)F)C(F)(F)F`, the outcome was inactive.

For `C=CC(=O)OCC(F)(F)C(F)F`, the outcome was inactive.

As to `CCC(C)(C)c1ccc(O)cc1`, the result was inactive.

Take `COC(=O)C(F)(F)C(F)(F)OC(F)(C(F)(F)F)C(F)(F)OC(F)=C(F)F` (stereo not given): the outcome was inactive.

On to `O=C(O)C(F)(F)C(F)(F)C(=O)O`, for which the outcome was inactive.

Turning to `Cc1cccc(N)c1`, the result was inactive.

With `CC(C)(C)c1ccccc1OP(=O)(Oc1ccccc1)Oc1ccccc1`, the AC50 is 34.4 µM (active).

Consider `OCC(F)(F)OC(F)(F)C(F)(F)OC(F)(F)C(F)(F)OC(F)(F)CO`, for which the result was inactive.

`COP(=O)(CCC(=O)NCO)OC`: the outcome was inactive.

As for `Cc1ccc(N)cc1N`, the outcome was inactive.

Take `CCOP(=S)(Oc1ccc([N+](=O)[O-])cc1)c1ccccc1` (stereo not given): the outcome was inactive.

As to `O=P1(N(CCCl)CCCl)NCCCO1` (stereo not given), the result was inactive.

As to `O=P(OCC(Br)CBr)(OCC(Br)CBr)OCC(Br)CBr` (stereo not given), the result was inactive.

Take `COP(=O)(O)OC`: the result was inactive.

For `Cc1c([N+](=O)[O-])cc2c(c1[N+](=O)[O-])C(C)(C)CC2(C)C`, the outcome was inactive.

Take `O=C(O)C1C(C(=O)O)C2(Cl)C(Cl)=C(Cl)C1(Cl)C2(Cl)Cl` (stereo not given): the result was inactive.

Turning to `CCCCOCCOP(=O)(OCCOCCCC)OCCOCCCC`, the outcome was inactive.

As to `CCCCN(CCCC)N=O`, the outcome was inactive.

Consider `ClC(Cl)(Cl)c1ccccc1`, for which the result was inactive.

For the molecule `CN(C)C(=O)Cl`, the result was inactive.

Turning to `CCOS(=O)(=O)OCC`, the outcome was inactive.

Regarding `CCOP(=S)(OCC)SCSCC`, the outcome was inactive.

Regarding `Cc1ccc([N+](=O)[O-])cc1C`, the outcome was inactive.

In the case of `O=S(=O)(F)C(F)(F)C(F)(F)C(F)(F)C(F)(F)C(F)(F)C(F)(F)C(F)(F)C(F)(F)F`, the outcome was inactive.

In the case of `NC(=O)C(F)(F)C(F)(F)F`, the outcome was inactive.

As to `ClC1=C(Cl)C2(Cl)C3C(Cl)C(Cl)CC3C1(Cl)C2(Cl)Cl` (stereo not given), the AC50 was 38 µM (active).

In the case of `O=C(O)C(F)(F)OC(F)(F)C(F)(F)OC(F)(F)C(=O)O`, the outcome was inactive.

For the molecule `OCC1CO1` (stereo not given), the outcome was inactive.

In the case of `N#Cc1c(-c2ccc(Cl)cc2)[nH]c(C(F)(F)F)c1Br`, the AC50 was 0.13 µM (active).

As for `CCCCCCCc1ccc(O)cc1`, the AC50 was 38.4 µM (active).

With `Nc1ccc2ccccc2c1`, the outcome was inactive.

Regarding `ClC(Cl)=C(c1ccc(Cl)cc1)c1ccccc1Cl`, the AC50 was 11.7 µM (active).

For `c1ccc2c(c1)sc1ccccc12`, the result was inactive.

With `c1ccc2c(c1)Nc1ccccc1S2`, the outcome was inactive.

Consider `CCCCc1ccccc1`, for which the outcome was inactive.

For `FC(F)(F)C(F)(C(F)(F)F)C(F)(F)C(F)(F)CC1CO1` (stereo not given), the result was inactive.

Take `c1ccc(OP(Oc2ccccc2)Oc2ccccc2)cc1`: the result was inactive.

For `O=[N+]([O-])c1ccccc1`, the result was inactive.

In the case of `O=[N+]([O-])c1ccc(Cl)c(Cl)c1`, the outcome was inactive.

On to `c1nc[nH]n1`, for which the result was inactive.
